Laboratory results from PubChem BioAssay AID1159580 (chemical genetic matrix, 2015).
In all, about 5,500 compounds went through this assay and about 2,000 (36%) were called active. Roughly 18% stayed inconclusive and do not appear here. Cut-off read from the data, not from the text of the source: active = normalized growth mostly below about 0.91 (no sharp cut-off); inconclusive = no clear call, values can overlap the other calls; inactive = mostly above about 0.92. Some of the results follow.

Assay: chemical genetic growth profiling, strain panel (AID 1159580);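 note: tested at 20 µM; growth read once vehicle control cultures reached saturation at 30 °C; 1 = growth at the plate median or of vehicle wells; lower values mean less growth of the strain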
Details: growth OD

Measured: normalized growth

CC(=O)Oc1cccc(O)c1
inactive: S. cerevisiae deletion strains, locus YJR075W, strain HOC1, hits give low values 1 | S. cerevisiae deletion strains, locus YKL009W, strain mrt4, hits give low values 1.01 | S. cerevisiae deletion strains, locus YKL068W, hits give low values 1 | S. cerevisiae deletion strains, locus YKL085W, strain MDH1 (second series), hits give low values 1 | S. cerevisiae deletion strains, locus YKL085W, strain MDH1, hits give low values 1 | S. cerevisiae deletion strains, locus YKL160W, strain elf1, hits give low values 1.01 | S. cerevisiae deletion strains, locus YKL190W, strain CNB1, hits give low values 1 | S. cerevisiae deletion strains, locus YKR001C, strain vps1, hits give low values 1.02 | S. cerevisiae deletion strains, locus YKR026C, strain gcn3, hits give low values 1.01 | S. cerevisiae deletion strains, locus YKR091W, strain srl3, hits give low values 1.01 | S. cerevisiae deletion strains, locus YLL001W, strain dnm1, hits give low values 1.02 | S. cerevisiae deletion strains, locus YLL026W, hits give low values 1.01 | S. cerevisiae deletion strains, locus YLL041C, strain sdh2, hits give low values 1.01 | S. cerevisiae deletion strains, locus YLR027C, strain aat2, hits give low values 1.03 | S. cerevisiae deletion strains, locus YLR039C, strain RIC1, hits give low values 1.04 | S. cerevisiae deletion strains, locus YLR058C, strain SHM2, hits give low values 1.01 | S. cerevisiae deletion strains, locus YLR102C, strain apc9, hits give low values 1.01 | S. cerevisiae deletion strains, locus YLR113W, strain HOG1, hits give low values 0.982 | S. cerevisiae deletion strains, locus YLR221C, strain rsa3, hits give low values 1.03 | S. cerevisiae deletion strains, locus YLR258W, strain gsy2, hits give low values 1.02 | S. cerevisiae deletion strains, locus YLR262C, strain YPT6 (second series), hits give low values 1.04 | S. cerevisiae deletion strains, locus YLR262C, strain YPT6, hits give low values 1.05 | S. cerevisiae deletion strains, locus YLR268W, strain sec22, hits give low values 1.02 | S. cerevisiae deletion strains, locus YLR320W, strain mms22, hits give low values 1.04 | S. cerevisiae deletion strains, locus YLR330W, strain CHS5, hits give low values 1.01 | S. cerevisiae deletion strains, locus YLR342W, strain FKS1 (second series), hits give low values 1.01 | S. cerevisiae deletion strains, locus YLR342W, strain FKS1, hits give low values 1.03 | S. cerevisiae deletion strains, locus YLR357W, strain rsc2, hits give low values 1.02 | S. cerevisiae deletion strains, locus YLR370C, strain arc18, hits give low values 1.01 | S. cerevisiae deletion strains, locus YLR371W, strain rom2, hits give low values 1 | S. cerevisiae deletion strains, locus YLR384C, strain iki3, hits give low values 1.01 | S. cerevisiae deletion strains, locus YLR418C, strain cdc73, hits give low values 1.05 | S. cerevisiae deletion strains, locus YML016C, strain PPZ1, hits give low values 1.01 | S. cerevisiae deletion strains, locus YML032C, strain rad52, hits give low values 1.02 | S. cerevisiae deletion strains, locus YML120C, strain ndi1, hits give low values 1.01 | S. cerevisiae deletion strains, locus YML124C, strain tub3, hits give low values 1.01 | S. cerevisiae deletion strains, locus YMR058W, strain fet3, hits give low values 1.03 | S. cerevisiae deletion strains, locus YMR078C, strain ctf18, hits give low values 1.02 | S. cerevisiae deletion strains, locus YMR125W, strain sto1, hits give low values 1.03 | S. cerevisiae deletion strains, locus YMR129W, hits give low values 1.01 | S. cerevisiae deletion strains, locus YMR205C, strain PFK2, hits give low values 1.03 | S. cerevisiae deletion strains, locus YMR223W, strain ubp8, hits give low values 1.02 | S. cerevisiae deletion strains, locus YMR231W, strain pep5, hits give low values 1.01 | S. cerevisiae deletion strains, locus YMR263W, strain SAP30, hits give low values 1 | S. cerevisiae deletion strains, locus YMR307W, strain GAS1, hits give low values 0.985 | S. cerevisiae deletion strains, locus YNL067W, strain RPL9B, hits give low values 0.996 | S. cerevisiae deletion strains, locus YNL071W, strain lat1, hits give low values 1.02 | S. cerevisiae deletion strains, locus YNL128W, strain TEP1, hits give low values 1.01 | S. cerevisiae deletion strains, locus YNL183C, strain NPR1, hits give low values 0.938 | S. cerevisiae deletion strains, locus YNL209W, strain ssb2, hits give low values 1.04 | S. cerevisiae deletion strains, locus YNL233W, strain BNI4, hits give low values 0.993 | S. cerevisiae deletion strains, locus YNL248C, strain rpa49, hits give low values 1.03 | S. cerevisiae deletion strains, locus YNL250W, strain rad50, hits give low values 1.06 | S. cerevisiae deletion strains, locus YNL271C, strain bni1, hits give low values 1.01 | S. cerevisiae deletion strains, locus YNL298W, strain CLA4, hits give low values 1.03 | S. cerevisiae deletion strains, locus YNL307C, strain MCK1, hits give low values 1.02 | S. cerevisiae deletion strains, locus YNL322C, strain KRE1 (second series), hits give low values 1.01 | S. cerevisiae deletion strains, locus YNR049C, strain mso1, hits give low values 1 | S. cerevisiae deletion strains, locus YNR052C, strain pop2, hits give low values 1.01 | S. cerevisiae deletion strains, locus YOL006C, strain TOP1, hits give low values 0.999 | S. cerevisiae deletion strains, locus YOL012C, strain htz1 0.912 | S. cerevisiae deletion strains, locus YOL147C, strain pex11, hits give low values 1.01 | S. cerevisiae deletion strains, locus YOR001W, strain rrp6, hits give low values 1.05 | S. cerevisiae deletion strains, locus YOR061W, strain CKA2, hits give low values 1.01 | S. cerevisiae deletion strains, locus YOR069W, strain VPS5, hits give low values 1 | S. cerevisiae deletion strains, locus YOR070C, strain gyp1, hits give low values 1.02 | S. cerevisiae deletion strains, locus YOR080W, strain dia2, hits give low values 1.01 | S. cerevisiae deletion strains, locus YOR083W, strain WHI5, hits give low values 1.01 | S. cerevisiae deletion strains, locus YOR106W, strain vam3, hits give low values 1.02 | S. cerevisiae deletion strains, locus YOR136W, strain idh2, hits give low values 1.02 | S. cerevisiae deletion strains, locus YOR144C, strain elg1, hits give low values 1.01 | S. cerevisiae deletion strains, locus YOR184W, strain ser1, hits give low values 1.03 | S. cerevisiae deletion strains, locus YOR231W, strain MKK1, hits give low values 0.977 | S. cerevisiae deletion strains, locus YOR265W, strain rbl2, hits give low values 1 | S. cerevisiae deletion strains, locus YOR270C, strain vph1, hits give low values 1.07 | S. cerevisiae deletion strains, locus YOR290C, strain snf2, hits give low values 1.01 | S. cerevisiae deletion strains, locus YOR316C, strain cot1, hits give low values 1.01 | S. cerevisiae deletion strains, locus YPL051W, strain arl3, hits give low values 1.04 | S. cerevisiae deletion strains, locus YPL078C, strain atp4, hits give low values 1.03 | S. cerevisiae deletion strains, locus YPL106C, strain sse1, hits give low values 1.01 | S. cerevisiae deletion strains, locus YPL240C, strain hsp82, hits give low values 1.03 | S. cerevisiae deletion strains, locus YPL241C, strain CIN2, hits give low values 1.01 | S. cerevisiae deletion strains, locus YPL256C, strain CLN2, hits give low values 0.951 | S. cerevisiae deletion strains, locus YPR119W, strain clb2, hits give low values 1.01 | S. cerevisiae deletion strains, locus YPR141C, strain kar3, hits give low values 1.01 | S. cerevisiae deletion strains, locus YPR163C, strain tif3, hits give low values 1.02 | S. cerevisiae deletion strains, locus YPR167C, strain met16, hits give low values 1.01 | S. cerevisiae deletion strains, strain wtn01, hits give low values 1.03 | S. cerevisiae strains, strain wild type, hits give low values 1.01
